Experiment: JC-1 mitochondrial signal, unstimulated HepG2 cells – cell-based, JC-1 fluorescence, 24 h, 100 nL compound, profiling panel (AID 1167); further: test concentration not given here
Conditions: HepG2 mitochondrial potential, higher = more signal

Row | SMILES | z-score
1 | O=C(NCc1ccccc1)[C@@]1(Cc2ccccc2)COC(c2ccc(OCCCO)cc2)=N1 | -2.97
2 | C=C(CCCC)/C(=C/C[C@@H](OC(=O)c1ccncc1)c1ccc(CO)o1)c1cnc2ccccc2c1 | -0.526
3 | O=C1C2C=CC(C(O)C#Cc3ccccc3)N(Nc3ccccc3)C2C(=O)N1c1ccccc1 (centres undefined) | -1.53
4 | CCCC=C(CCC)[C@@H](NC(=O)c1ccc(C(F)(F)F)cc1)c1ccccc1 | -2.98
5 | COc1ccc(NN2C(C(O)c3cc(OC)c(OC)c(OC)c3)C=CC3C(=O)N(C4CCCCC4)C(=O)C32)cc1 (centres undefined) | 0.861
6 | C#CCCCON=C1C[C@@H](O)[C@@H](O)[C@@H]2[C@@H]3C(=O)N(Cc4ccc5c(c4)OCO5)C(=O)[C@@H]3CC[C@@H]12 | 0.722
7 | COC(=O)C1=CC(c2ccc(CO)cc2)=CC(c2cccs2)N(Cc2cccc(OC(F)(F)F)c2)C=C1C(=O)OC (centres undefined) | -0.908
8 | O=C1O[C@H](c2ccccc2)[C@H](c2ccccc2)N2[C@H]1[C@@H](C(=O)NC[C@H](O)c1ccccc1)[C@]1(C(=O)Nc3ccc(C#CC4=CCCCC4)cc31)[C@H]2c1ccc(OCCO)cc1 | -2.36
9 | CC[C@H]1C2=C3C(CC[C@H]4C(OC)OC[C@](C)([C@@H]34)N(C(=O)OC(C)(C)C)C2)C(CO)C1CO (some centres undefined) | -0.528
